# According to the supplement of paper PMC10338343:
# ± gives the standard deviation.
# Tested on: MILI (PIWIL2) piRISC loaded with L1MC piRNA (26 nt)
# Experiment: pre-steady-state target cleavage rate (min^-1); guide: L1MC piRNA 5'p-UAACUAAAUACUAUGCAAGCUGUAGG; MIWI and MILI are mouse PIWI proteins and EfPiwi is from a freshwater sponge; tags in brackets are library labels; higher = faster piRNA-guided slicing of the target
# Settings: auxiliary factor: none (no GTSF1)
# Summary of the method: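 Cleave-'n-Seq: a transcribed, DNA-blocked target RNA library (0.1 nM) was mixed with 1 nM active affinity-purified piRISC carrying one synthetic guide, with or without 500 nM GTSF1 partner protein, in HEPES–potassium acetate buffer at 33 °C for 0–8 or 0–960 min. Uncleaved targets were sequenced and normalised to depth and to weakly complementary targets. Three trials were pooled, and k3 was capped at 0.0001 min^-1. The pre-steady-state cleavage rate came from a burst-and-steady-state fit.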
row,Sequence,pre-steady-state target cleavage rate
1,UCCUGGAUGUGCUUGCAUAGUAUUUUGUUA,0.00381 ± 0.0032
2,UCCUCCUACAGCUUCGAUAGUAUUUAGUUA,0.00534 ± 0.0022
3,UCCUGGUACAGCUUGCUUAGUAUUUAGUUA,0.00964 ± 0.0022
4,UCCUGCUACAGCUUGGUUAGUAUUUAGUAA,0.00357 ± 0.0022
5,UCCUGCUACAGCUUGCAUAGUAUUUAGUCA,0.00397 ± 0.0022
6,UCCUCCUACAGCAUGCAUAGUAAUUAGUUA,0.00544 ± 0.0019
7,UCCUGCUACAGGUUGCAUACUAUUUAGUUA,0.00412 ± 0.002
8,UCCUGGUAGAGCUUGCAUAGUAUUUAGUAA,0.0096 ± 0.0028
9,UCCUGGUACAGCUUGCAUAGUAUAAUGUUA,0.00565 ± 0.0032
10,UCCUGGUACAGCUUGCAUAGUAUUCUAGUUA,0.00551 ± 0.0045
11,UCCUGGUACAGCUUGCAUAGUAUUUAGUA,0.00521 ± 0.003
12,UCCUGGUACAGCUUGCAUAGUAUCUUAGUUA,0.00861 ± 0.0033
13,UCCUGGUACAGCUUGCAUAGUGUUUAGUUA,0.00946 ± 0.0035
14,UCCUGGAACACUUGCAUAGUAUUUAGUUA,0.00651 ± 0.0021
15,UCCUGGAACAAGCUUGCAUAGUAUUUAGUUA,0.0116 ± 0.003
16,UCCUGGAUGACGCUUGCAUAGUAUUUAGUUA,0.00493 ± 0.0037
17,UCCUGGAACAGCAUGCAUUGUAUUUAGUUA,0.00901 ± 0.0024
18,UCCUGCUCACAGCUUGCAUAGUAUUUAGUUA,0.0111 ± 0.0037
19,UCCUGGAUGAUCUUGCAUAGUAUUUAGUUA,0.00813 ± 0.003
20,UCCUGCUUCAGCUUGCAUAGUAUUUAGUUA,0.0109 ± 0.0023

row,Sequence,pre-steady-state target cleavage rate
1,UCCUCCUACACCUUGCAAAGUAUUUAGUUA,0.00739 ± 0.0022
2,UCCUGGAACAGGUUGCAUUGUAUUUAGUUA,0.00837 ± 0.0019
3,UCCUCCUACAGCUUGCAUUGUAUUUAGUUA,0.00744 ± 0.0019
4,UCCUGGAUGUGCUUGCAUAGUAUUUAGGUUA,0.00588 ± 0.0033
5,UCCUCCUAUAGCUUGCAUAGUAUUUAGUUA,0.00658 ± 0.0019
6,UCCUGGAUCAGCUUACAUAGUAUUUAGUUA,0.00805 ± 0.0023
7,UCCUCCAACUGCUUGCAUAGUAUUUAGUUA,0.00659 ± 0.0019
8,UCCUGGAUGUGAUUGCAUAGUAUUUAGUUA,0.00851 ± 0.0026
9,UCCUGGUACAGGUUGCAUAGUAUUAAGUUA,0.00893 ± 0.0037
10,UCCUGGAUGUGCUUGCAUAGUAUUUAGUAA,0.00665 ± 0.0025
11,UCCUGGAACAGCUUAGCAUAGUAUUUAGUUA,0.00815 ± 0.0027
12,UCCUGGAUCAGCCUUGCAUAGUAUUUAGUUA,0.00595 ± 0.0023
13,UCCUGGAUAAGCUUGCAUAGUAUUUAGUUA,0.0122 ± 0.0029
14,UCCUGGUAGAGCUAGCAUAGUAUUUAGUUA,0.00986 ± 0.0028
15,UCCUGGAACAGCUUCCAAAGUAUUUAGUUA,0.00525 ± 0.0018
16,UCCUGGUACAGCUUGCAUAGUAUUAUAGUUA,0.00483 ± 0.003
17,UCCUGGUUACAGCUUGCAUAGUAUUUAGUUA,0.03 ± 0.0078
18,UCCUCCUUCAGCUUGGAUAGUAUUUAGUUA,0.0086 ± 0.0023
19,UCCUGGAACAGCUUGCAUAGUAUUUAGUUG [g2:g23:cont:t1G],0.00663 ± 0.0021
20,UCCUCGAUCAGCUUGCAUAGUAUUUAGUUA,0.0102 ± 0.0027
